For orientation: AC50 means the concentration at which the activity in the assay is half-maximal.

The target in assay [1] is Myc proto-oncogene protein (Homo sapiens) (UniProt P01106). Kind of assay: ATG_Myc_CIS: Attagene CIS-FACTORIAL HepG2 Assay for human Myelocytomatosis (Myc) Proto-Oncogene Transcription Factor (AID 2282990). Conditions: HepG2, Attagene cis-reporter transcription factor activity; actives raise or lower the signal. The method, boiled down:
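Transiently transfected HepG2 cells bearing cis-promoter reporter units for endogenous transcription factors; 24 h exposure. Reporter mRNA measured by RT-PCR, 6-FAM primer extension, HpaI cut and capillary electrophoresis; bidirectional fit relative to DMSO.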

Assay [2] in a line: ATG_Oct_MLP_CIS: Attagene CIS-FACTORIAL HepG2 Assay for human Octamer-Binding Transcription Factor (Oct) (AID 2282993). Conditions: HepG2 Attagene cis-factorial Oct reporter, mRNA; actives raise or lower the signal. In a few lines: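 Read-out: reporter mRNA via RT-PCR plus capillary electrophoresis of 6-FAM-labelled fragments. Transiently transfected HepG2, 24 h exposure, endogenous TF activity on cis elements. Gain or loss of signal fitted relative to DMSO.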

Assay [3] in a line: BSK_3C_TissueFactor: BioMAP Diversity Plus: 3C Assay for Tissue Factor Biomarker Activity (AID 2282997). Conditions: BioMAP 3C HUVEC, tissue factor biomarker readout; actives raise or lower the signal. The method, boiled down:
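Human vascular primary cells (umbilical vein endothelium) received test chemical; Tissue Factor was determined by ELISA at 24 h, and both gain and loss of signal versus DMSO were fitted.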

The nature of assay [4]: BSK_3C_uPAR: BioMAP Diversity Plus: 3C Assay for Urokinase-type plasminogen activator receptor (uPAR) Biomarker Activity (AID 2282998). The note with it: BioMAP 3C HUVEC, uPAR biomarker ELISA; actives raise or lower the signal. The method, boiled down: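 HUVEC primary cells; 24 h post-dose; uPAR by ELISA; gain or loss of signal fitted bidirectionally vs DMSO baseline.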
Assay [5] is described as follows: BSK_4H_Eotaxin3: BioMAP Diversity Plus: 4H Assay for Eotaxin 3 Biomarker Activity (AID 2283000).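 For outcome: CCL26 protein level quantified by ELISA in parallel with SRB cytotoxicity check.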 The note with it: primary human endothelial cells (HUVEC); actives raise or lower the signal. The method, boiled down:
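Readout is Eotaxin-3 (CCL26) level by ELISA in primary human umbilical vein endothelial cells harvested 24 h after chemical exposure; activity fitted in both directions against DMSO control.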

For assay [6], the target named is human Peroxisome Proliferator-activated Receptor alpha (PPARa), PPARA (gene 5465) (UniProt Q07869). Kind of assay: ATG_PPARa_TRANS: Attagene TRANS-FACTORIAL HepG2 Assay for human Peroxisome Proliferator-activated Receptor alpha (PPARa) (AID 2283001; active = hit-call score of the fitted dose curve at least 0.9, where 1 is the maximum). The method, boiled down: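 Measures transcriptional activity of an exogenous chimeric PPARa-Gal4 protein in transiently transfected HepG2 cells after 24 h dosing. Reporter mRNA quantified via RT-PCR and capillary electrophoresis; DMSO served as negative control.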
human Peroxisome Proliferator-activated Receptor alpha (PPARa), PPARA (gene 5465), sequence (Q07869 whole entry, looked up, the tested form may be a part): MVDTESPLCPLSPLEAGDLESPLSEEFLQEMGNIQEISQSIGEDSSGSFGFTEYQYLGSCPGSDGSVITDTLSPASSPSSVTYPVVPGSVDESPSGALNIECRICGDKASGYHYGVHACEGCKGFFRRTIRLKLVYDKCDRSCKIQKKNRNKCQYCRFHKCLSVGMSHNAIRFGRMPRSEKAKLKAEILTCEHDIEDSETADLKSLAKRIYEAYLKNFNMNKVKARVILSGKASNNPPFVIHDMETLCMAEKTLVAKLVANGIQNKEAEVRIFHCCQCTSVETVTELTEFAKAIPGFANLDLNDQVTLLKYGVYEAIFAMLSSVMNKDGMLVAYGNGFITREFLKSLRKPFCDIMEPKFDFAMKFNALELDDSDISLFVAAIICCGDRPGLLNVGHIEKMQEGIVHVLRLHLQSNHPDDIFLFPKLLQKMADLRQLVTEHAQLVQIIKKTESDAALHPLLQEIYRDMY

Assay [7] deals with human Peroxisome Proliferator-activated Receptor delta (PPARd), PPARD (gene 5467) (UniProt Q03181). As to the kind of experiment: ATG_PPARd_TRANS: Attagene TRANS-FACTORIAL HepG2 Assay for human Peroxisome Proliferator-activated Receptor delta (PPARd) (AID 2283002; active = hit-call score of the fitted dose curve at least 0.9, where 1 is the maximum). The method, boiled down: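 HepG2 cells transiently transfected with GAL4-UAS multiplexed reporter units driven by exogenous chimeric NR-GAL4 proteins; 24 h compound exposure. Reporter mRNA measured by RT-PCR, 6-FAM primer extension, HpaI digestion and capillary electrophoresis; gain of signal fitted relative to DMSO.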
human Peroxisome Proliferator-activated Receptor delta (PPARd), PPARD (gene 5467), sequence (Q03181 whole entry, looked up, the tested form may be a part): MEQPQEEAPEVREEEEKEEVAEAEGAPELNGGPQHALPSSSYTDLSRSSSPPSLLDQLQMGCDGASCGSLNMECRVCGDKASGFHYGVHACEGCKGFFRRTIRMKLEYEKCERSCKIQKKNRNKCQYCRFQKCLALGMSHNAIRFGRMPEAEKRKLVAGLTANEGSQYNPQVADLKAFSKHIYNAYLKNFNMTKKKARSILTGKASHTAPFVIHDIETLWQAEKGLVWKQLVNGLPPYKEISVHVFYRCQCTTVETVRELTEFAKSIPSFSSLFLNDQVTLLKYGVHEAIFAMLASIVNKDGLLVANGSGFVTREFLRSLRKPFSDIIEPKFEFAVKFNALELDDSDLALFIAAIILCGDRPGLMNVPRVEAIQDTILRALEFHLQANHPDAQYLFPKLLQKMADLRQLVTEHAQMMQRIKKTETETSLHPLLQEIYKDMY

Read-out in assay [8]: Intercellular Adhesion Molecule 1 (ICAM1), ICAM1 (gene 3383)
As to the kind of experiment: BSK_3C_ICAM1: BioMAP Diversity Plus: 3C Assay for Intercellular Adhesion Molecule 1 (ICAM1) Biomarker Activity (AID 2283003). Conditions: primary human endothelial cells (HUVEC); actives raise or lower the signal. The method, boiled down: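 Human vascular endothelial primary cells, 3C conditions, 24 h treatment. ICAM-1 by ELISA.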

Assay [9] addresses human Retinoic Acid Receptor beta (RARb), RARB (gene 5915) (UniProt P10826). As to the kind of experiment: ATG_RARb_TRANS: Attagene TRANS-FACTORIAL HepG2 Assay for human Retinoic Acid Receptor beta (AID 2283004; active = hit-call score of the fitted dose curve at least 0.9, where 1 is the maximum). The method, boiled down: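 Readout is reporter mRNA induction: RNA reverse-transcribed, PCR-amplified, FAM-labelled, HpaI-cut and resolved by capillary electrophoresis. Transiently transfected HepG2 cells carrying exogenous NR–Gal4 chimeras were dosed for 24 h; activity fitted upward relative to DMSO.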

The nature of assay [10]: BSK_3C_Proliferation: Cell Proliferation Assessment in the BioMAP Diversity Plus: 3C Assay (AID 2283006).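 For AC50: potency may reflect either rise or fall in cell number versus DMSO.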 Conditions: primary human endothelial cells (HUVEC). In a few lines:
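Proliferation of human vascular endothelial primary cells after 48 h dosing, quantified as SRB-stained protein at 560 nm relative to DMSO.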

Assay [11] addresses Nuclear receptor subfamily 1 group I member 2 (Homo sapiens) (UniProt O75469). Kind of assay: ATG_PXR_TRANS: Attagene TRANS-FACTORIAL HepG2 Assay for human Pregnane X Receptor (PXR) (AID 2283008; active = hit-call score of the fitted dose curve at least 0.9, where 1 is the maximum). In a few lines:
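HepG2 cells transiently transfected with GAL4-UAS reporter units and PXR-Gal4 chimera, exposed 24 h. Reporter mRNA quantified by RT-PCR, fluorescent labelling, HpaI digestion and capillary electrophoresis; gain of signal vs DMSO.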

Assay [12] concerns the target human Retinoic Acid Receptor gamma (RARg), RARG (gene 5916) (UniProt P13631). Kind of assay: ATG_RARg_TRANS: Attagene TRANS-FACTORIAL HepG2 Assay for human Retinoic Acid Receptor gamma (RARg) (AID 2283009; active = hit-call score of the fitted dose curve at least 0.9, where 1 is the maximum). In a few lines: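 HepG2, RARg-GAL4 TRANS system, 24 h exposure; reporter mRNA by RT-PCR + CE fluorescence; increase over DMSO.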
Assay [13] deals with human RAR-related Orphan Receptor beta (RORb), RORB (gene 6096) (UniProt Q92753). Kind of assay: ATG_RORb_TRANS: Attagene TRANS-FACTORIAL HepG2 Assay for human RAR-related Orphan Receptor beta (RORb) (AID 2283010; active = hit-call score of the fitted dose curve at least 0.9, where 1 is the maximum). The method, boiled down: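 In this TRANS-format test, human HepG2 cells express chimeric NR-Gal4 fusion proteins driving GAL4-UAS reporters. After 24 h dosing, reporter transcripts are measured by fluorescent RT-PCR/capillary electrophoresis, with DMSO as negative control.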
human RAR-related Orphan Receptor beta (RORb), RORB (gene 6096), sequence (Q92753 whole entry, looked up, the tested form may be a part): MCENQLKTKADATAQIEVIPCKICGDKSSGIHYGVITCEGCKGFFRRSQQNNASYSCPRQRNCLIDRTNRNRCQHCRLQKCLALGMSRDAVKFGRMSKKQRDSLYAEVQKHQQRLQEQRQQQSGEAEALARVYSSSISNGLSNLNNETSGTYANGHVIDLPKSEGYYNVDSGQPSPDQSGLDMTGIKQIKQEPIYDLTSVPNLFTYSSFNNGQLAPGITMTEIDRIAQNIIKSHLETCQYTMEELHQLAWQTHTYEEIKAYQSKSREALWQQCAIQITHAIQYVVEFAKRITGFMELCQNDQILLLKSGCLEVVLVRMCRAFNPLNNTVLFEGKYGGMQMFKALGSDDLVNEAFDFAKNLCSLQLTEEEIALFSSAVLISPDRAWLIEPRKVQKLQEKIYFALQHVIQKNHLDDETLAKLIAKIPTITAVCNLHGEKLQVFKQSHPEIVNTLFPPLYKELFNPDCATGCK

A short description of assay [14]: ATG_NRF2_ARE_CIS: Attagene CIS-FACTORIAL HepG2 Assay for human Nuclear Factor Erythroid 2 Related Factor 2 (NFR2) response to Antioxidant Response Elements (ARE) (AID 2282992).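 For AC50: reporter mRNA level measured by RT-PCR and capillary electrophoresis fluorescence.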 Conditions: HepG2 Attagene ARE/NRF2 reporter, transcription factor activity; actives raise or lower the signal. In a few lines:
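HepG2 cells transiently transfected with multiplexed cis-element reporter constructs, 24 h after chemical dosing; reporter mRNA quantified by RT-PCR, fluorescent primer extension, HpaI digestion and capillary electrophoresis. Bidirectional fit relative to DMSO.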

Assay [15] deals with Cellular tumor antigen p53 (Homo sapiens) (UniProt P04637). As to the kind of experiment: ATG_p53_CIS: Attagene CIS-FACTORIAL HepG2 Assay for human p53 Transcription Factor (AID 2282994). Conditions: HepG2 p53 cis-element reporter, Attagene mRNA; actives raise or lower the signal. In a few lines: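 HepG2 cells transiently transfected with cis-regulated multiple reporter transcription units, dosed 24 h. Reporter mRNA measured by RT-PCR, 6-FAM primer extension, HpaI digestion and capillary electrophoresis; bidirectional fit relative to DMSO.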
Cellular tumor antigen p53 (Homo sapiens), sequence (P04637 whole entry, looked up): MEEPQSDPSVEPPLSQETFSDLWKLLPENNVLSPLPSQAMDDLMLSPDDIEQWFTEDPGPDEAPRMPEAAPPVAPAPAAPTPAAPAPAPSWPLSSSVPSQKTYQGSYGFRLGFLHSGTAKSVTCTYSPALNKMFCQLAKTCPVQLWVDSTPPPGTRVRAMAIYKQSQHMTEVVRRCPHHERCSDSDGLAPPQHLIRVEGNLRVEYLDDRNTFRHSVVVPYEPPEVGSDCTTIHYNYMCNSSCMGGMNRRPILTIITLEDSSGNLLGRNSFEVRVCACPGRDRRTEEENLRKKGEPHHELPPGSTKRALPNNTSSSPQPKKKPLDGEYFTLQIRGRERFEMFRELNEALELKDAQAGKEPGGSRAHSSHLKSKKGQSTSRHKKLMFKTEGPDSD

For assay [16], the target named is Peroxisome proliferator-activated receptor gamma (Homo sapiens) (UniProt P37231). As to the kind of experiment: ATG_PPARg_TRANS: Attagene TRANS-FACTORIAL HepG2 Assay for human Peroxisome Proliferator-activated Receptor-gamma (PPARg) (AID 2283007; active = hit-call score of the fitted dose curve at least 0.9, where 1 is the maximum). In a few lines:
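Endpoint reflects upward reporter mRNA change versus DMSO controls. Setup: transiently transfected HepG2, GAL4-UAS reporters driven by chimeric NR-Gal4, 24 h incubation, RT-PCR with capillary electrophoresis read-out.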

Assay [17] has as its target Retinoic acid receptor alpha (Homo sapiens) (UniProt P10276). Kind of assay: ATG_RARa_TRANS: Attagene TRANS-FACTORIAL HepG2 Assay for human Retinoic Acid Receptor alpha (RARa) (AID 2283005; active = hit-call score of the fitted dose curve at least 0.9, where 1 is the maximum). The method, boiled down: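 HepG2 transiently transfected with multiplex GAL4-UAS reporter units including a human RARa–GAL4 chimera; 24 h compound exposure. Reporter mRNA quantified by RT-PCR, 6-FAM labeling and capillary electrophoresis; gain of signal versus DMSO.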

Assay [18] can be described thus: ATG_NF_kB_CIS: Attagene CIS-FACTORIAL HepG2 Assay for human Nuclear Factor Kappa B (NF-kB) (AID 2282991). The note with it: HepG2 Attagene cis-factorial NF-kB reporter mRNA; actives raise or lower the signal. The method, boiled down:
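Endpoint from a 52-component multiplexed HepG2 reporter panel: cis-regulated transcription units transiently transfected, 24 h dosing, reporter mRNA quantified by RT-PCR and capillary electrophoresis, scored as increase or decrease against DMSO.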

A short description of assay [19]: BSK_3C_VCAM1: BioMAP Diversity Plus: 3C Assay for Vascular cell adhesion molecule 1 (VCAM1) Biomarker Activity (AID 2282999). The note with it: BioMAP 3C HUVEC, VCAM1 ELISA, cytokine-stimulated; actives raise or lower the signal. The method, boiled down: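 Human umbilical vein endothelial cells (3C system), biomarker read by ELISA 24 h after dosing; bidirectional fit against DMSO baseline. Cytotoxicity tracked by SRB total-protein staining in parallel cultures at biomarker time.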

Molecules are shown by their SMILES. Records with an inconclusive call do not appear. More than one record can exist for a structure, and the calls need not agree. The source made the active and inactive calls. Rule for the calls, unless noted: active = hit-call score of the fitted dose curve at least 0.9, where 1 is the maximum; inactive = score below 0.9.

Nuclear receptor subfamily 1 group I member 2 (Homo sapiens), sequence (O75469 whole entry, looked up, the tested form may be a part): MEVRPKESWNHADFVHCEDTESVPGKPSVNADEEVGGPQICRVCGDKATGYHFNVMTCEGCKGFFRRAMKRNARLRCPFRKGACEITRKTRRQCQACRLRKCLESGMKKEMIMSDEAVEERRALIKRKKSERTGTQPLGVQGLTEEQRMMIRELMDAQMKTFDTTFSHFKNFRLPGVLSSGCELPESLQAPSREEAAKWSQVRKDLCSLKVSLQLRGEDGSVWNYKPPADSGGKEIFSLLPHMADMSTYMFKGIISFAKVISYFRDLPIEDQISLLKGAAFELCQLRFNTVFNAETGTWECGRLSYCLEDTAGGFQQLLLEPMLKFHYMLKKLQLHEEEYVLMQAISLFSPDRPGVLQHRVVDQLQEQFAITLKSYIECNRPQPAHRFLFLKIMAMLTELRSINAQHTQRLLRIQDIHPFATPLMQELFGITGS
Peroxisome proliferator-activated receptor gamma (Homo sapiens), sequence (P37231 whole entry, looked up, the tested form may be a part): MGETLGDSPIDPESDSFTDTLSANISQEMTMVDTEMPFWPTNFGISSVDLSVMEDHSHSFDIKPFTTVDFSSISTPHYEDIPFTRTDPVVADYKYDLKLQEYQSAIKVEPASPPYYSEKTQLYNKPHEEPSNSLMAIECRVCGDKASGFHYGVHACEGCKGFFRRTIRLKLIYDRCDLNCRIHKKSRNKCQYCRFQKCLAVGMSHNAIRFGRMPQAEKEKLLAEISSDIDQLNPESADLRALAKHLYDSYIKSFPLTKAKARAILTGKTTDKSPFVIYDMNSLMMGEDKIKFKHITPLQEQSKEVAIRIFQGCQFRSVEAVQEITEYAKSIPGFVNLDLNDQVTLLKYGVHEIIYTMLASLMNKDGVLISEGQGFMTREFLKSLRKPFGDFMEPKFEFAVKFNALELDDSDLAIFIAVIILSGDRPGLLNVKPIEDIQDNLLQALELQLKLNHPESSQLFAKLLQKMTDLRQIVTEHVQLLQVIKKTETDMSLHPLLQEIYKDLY
human Retinoic Acid Receptor gamma (RARg), RARG (gene 5916), sequence (P13631 whole entry, looked up, the tested form may be a part): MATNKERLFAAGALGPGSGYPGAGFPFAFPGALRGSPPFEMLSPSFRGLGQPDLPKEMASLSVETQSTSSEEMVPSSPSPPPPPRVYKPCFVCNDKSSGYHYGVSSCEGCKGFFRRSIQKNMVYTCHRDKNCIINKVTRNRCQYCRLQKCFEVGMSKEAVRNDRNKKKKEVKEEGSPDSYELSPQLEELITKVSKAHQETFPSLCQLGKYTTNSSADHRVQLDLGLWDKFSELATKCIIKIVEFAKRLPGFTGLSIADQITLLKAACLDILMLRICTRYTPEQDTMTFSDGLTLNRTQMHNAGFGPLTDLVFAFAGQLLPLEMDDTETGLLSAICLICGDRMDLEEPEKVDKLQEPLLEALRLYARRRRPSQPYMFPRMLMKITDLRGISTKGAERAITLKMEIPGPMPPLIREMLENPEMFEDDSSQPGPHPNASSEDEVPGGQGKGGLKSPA
Retinoic acid receptor alpha (Homo sapiens), sequence (P10276 whole entry, looked up, the tested form may be a part): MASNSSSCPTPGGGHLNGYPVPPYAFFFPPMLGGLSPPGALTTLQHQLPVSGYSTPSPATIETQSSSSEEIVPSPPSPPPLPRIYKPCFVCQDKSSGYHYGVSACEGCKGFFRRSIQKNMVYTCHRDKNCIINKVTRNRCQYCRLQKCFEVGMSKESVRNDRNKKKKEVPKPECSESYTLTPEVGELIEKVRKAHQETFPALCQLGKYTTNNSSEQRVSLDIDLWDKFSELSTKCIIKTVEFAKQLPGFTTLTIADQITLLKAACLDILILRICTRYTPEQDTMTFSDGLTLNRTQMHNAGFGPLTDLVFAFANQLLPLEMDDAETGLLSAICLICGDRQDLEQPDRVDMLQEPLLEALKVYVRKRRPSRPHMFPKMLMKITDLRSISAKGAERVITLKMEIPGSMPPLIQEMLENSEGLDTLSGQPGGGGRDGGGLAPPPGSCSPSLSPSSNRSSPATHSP
human Retinoic Acid Receptor beta (RARb), RARB (gene 5915), sequence (P10826 whole entry, looked up, the tested form may be a part): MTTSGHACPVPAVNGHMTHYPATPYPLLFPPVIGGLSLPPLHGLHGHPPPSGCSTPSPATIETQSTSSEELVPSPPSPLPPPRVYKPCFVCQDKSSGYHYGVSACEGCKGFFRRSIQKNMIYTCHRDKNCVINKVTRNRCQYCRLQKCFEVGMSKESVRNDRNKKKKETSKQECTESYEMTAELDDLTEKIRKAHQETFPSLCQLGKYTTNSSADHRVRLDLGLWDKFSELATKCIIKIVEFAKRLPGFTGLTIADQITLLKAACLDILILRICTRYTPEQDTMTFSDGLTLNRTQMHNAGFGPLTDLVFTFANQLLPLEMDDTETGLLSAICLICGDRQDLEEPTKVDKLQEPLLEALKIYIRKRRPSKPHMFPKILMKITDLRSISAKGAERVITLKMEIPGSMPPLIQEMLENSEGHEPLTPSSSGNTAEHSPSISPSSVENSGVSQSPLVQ
Myc proto-oncogene protein (Homo sapiens), sequence (P01106 whole entry, looked up): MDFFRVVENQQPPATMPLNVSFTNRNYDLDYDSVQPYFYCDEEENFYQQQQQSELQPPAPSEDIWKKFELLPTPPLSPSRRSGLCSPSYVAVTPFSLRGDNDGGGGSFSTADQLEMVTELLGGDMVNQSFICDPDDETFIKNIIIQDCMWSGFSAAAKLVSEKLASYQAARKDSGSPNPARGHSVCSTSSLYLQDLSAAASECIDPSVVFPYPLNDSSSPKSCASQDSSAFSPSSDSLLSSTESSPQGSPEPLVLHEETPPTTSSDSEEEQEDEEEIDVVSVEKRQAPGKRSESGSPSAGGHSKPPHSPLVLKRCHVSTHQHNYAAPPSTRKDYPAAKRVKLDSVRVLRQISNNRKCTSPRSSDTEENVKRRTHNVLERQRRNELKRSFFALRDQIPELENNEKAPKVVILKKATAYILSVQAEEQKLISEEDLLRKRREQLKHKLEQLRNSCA

As for `O=C(c1ccccc1)c1ccccc1`, the outcome in assay [1], in assay [2], in assay [3], in assay [4], in assay [5] and in assay [6] was inactive. The outcome in assay [7], in assay [8], in [9], in assay [10], in [11] and in [12] was inactive. For the same compound, the outcome in assay [13] was inactive. In addition, the AC50 in [11] was 100 µM (active).
`C/C=C/C(=O)C1=C(C)CCCC1(C)C`: the outcome in assay [1] was inactive. The AC50 in assay [14] is 3.93 µM (active); in assay [2] it was 27.1 µM (active); in assay [15] it was 164 µM (active); in assay [16], 64.7 µM (active); in assay [11], 19.8 µM (active).
For the compound `CCCCCCCCCCCC(=O)O`, the compound was classed as inactive in [1], in [2], in [7], in [9], in [17] and in assay [16]. In addition, the compound was classed as inactive in assay [11] and in [12]. For the same compound, the AC50 in assay [2] was 90.6 µM (active); in [16] it was 52.9 µM (active).
With `CCCCCc1ccc(O)cc1`, the result in assay [18], in assay [2], in assay [15], in assay [6], in assay [7] and in [9] was inactive. The compound was classed as inactive in assay [13]. The AC50 was 12 µM (active) in [3]; 13.8 µM (active) in [4]; 23.7 µM (active) in [19]; 14.5 µM (active) in assay [5]; 15.9 µM (active) in [8]; 10.5 µM (active) in assay [10]. The AC50 is 41.4 µM (active) in [16] and 20.7 µM (active) in assay [11].
`CC(=O)Nc1ccc(O)cc1`: the call in [1], in assay [2], in assay [3], in assay [4], in [19] and in assay [5] was inactive. Further, the compound was classed as inactive in assay [7], in [8], in assay [17] and in assay [10].
Turning to `CNNCc1ccc(C(=O)NC(C)C)cc1`, the outcome in assay [2], in assay [15], in assay [6], in [7], in assay [16] and in assay [11] was inactive. For the same compound, the call in [13] was inactive.
`C[N+](C)(CCCNS(=O)(=O)CCC(F)(F)C(F)(F)C(F)(F)C(F)(F)C(F)(F)C(F)(F)F)CC(=O)[O-]`: the compound was classed as inactive in [1], in assay [18], in [2], in [6], in [7] and in assay [9]. For the same compound, the compound was classed as inactive in assay [17], in assay [16] and in [12]. Further, the concentration at half-maximal activity (AC50) in [11] was 0.00287 µM (active).
As for `Cc1ccc(S(=O)(=O)O)cc1`, the call in assay [1], in assay [14], in assay [2], in assay [15], in assay [6] and in assay [9] was inactive. Also, the call in [17], in assay [11] and in assay [13] was inactive.
Take `Clc1ccc(Nc2nnc(Cc3ccncc3)c3ccccc23)cc1`: the outcome in [18], in [2], in [15], in assay [3], in assay [4] and in assay [5] was inactive. In addition, the compound was classed as inactive in [7], in assay [8], in assay [10] and in assay [12]. Also, the results for the AC50 in [14], in assay [16] and in [11] were 18.7 µM (active), 26.9 µM (active) and 3.3 µM (active), respectively.

(Values after PubChem BioAssay (EPA / NIEHS).)
